The record followed here is PubChem BioAssay (EPA / NIEHS).

What is called AC50 is the concentration at which the activity in the assay is half-maximal.

Records with an inconclusive call do not appear. Activity calls are given as the source filed them. Rule for the calls: active = hit-call score of the fitted dose curve at least 0.9, where 1 is the maximum; inconclusive = response in the unintended direction; inactive = score below 0.9.

In one assay the test system is Thyroperoxidase (TPO), gene 54314. As to the kind of experiment: CCTE_Simmons_AUR_rTPO: CCTE's Amplex UltraRed Assay for Thyroperoxidase (TPO) Inhibition, Simmons Lab (AID 2283662).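 For AC50: potency for loss of signal meaning inhibition of peroxidase activity.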 In outline: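 Rat thyroid microsomes (5 ug protein) were incubated with test compound (8 concentrations, 5 nM–87.5 uM final, 0.5% DMSO), 25 uM Amplex UltraRed and 300 uM H2O2 in 200 mM phosphate buffer for 30 min at 37C in the dark; fluorescence read at 544/590 nm.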
As to `CCC(C)(c1ccc(O)cc1)c1ccc(O)cc1`, the AC50 is 1.86 µM (active).
As for `c1ccc(-c2ccccc2)cc1`, the compound was classed as inactive.
As for `CC(C)(c1ccccc1)c1ccc(O)cc1`, the AC50 is 3.55 µM (active).
With `Sc1ccccc1`, the result was inactive.
For the compound `CCOP(=S)(OCC)SCSC(C)(C)C`, the AC50 was 8.68 µM (active).
`O=C(NC(=O)c1c(F)cccc1F)Nc1cc(Cl)c(OC(F)(F)C(F)F)c(Cl)c1`: the AC50 is 20.7 µM (active).

Test system in the next assay: not listed separately
The assay can be described thus: Tanguay_ZF_120hpf_TR_legacy: (Legacy) Oregon State University Tanguay Lab 120 Hour Post-fertilization zebrafish Assay for Touch Response (AID 2283667). Put shortly:
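Readout is presence or absence of touch response in 120 hpf zebrafish larvae, assessed by brightfield observation after continuous static exposure at 28C. Final vehicle was 0.64% (vol/vol) DMSO.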
For `NS(=O)(=O)C(F)(F)C(F)(F)C(F)(F)C(F)(F)C(F)(F)C(F)(F)C(F)(F)C(F)(F)F`, the compound was classed as inactive.
In the case of `CCC(C)(c1ccc(O)cc1)c1ccc(O)cc1`, the AC50 is 42.4 µM (active).
On to `C[C@]12CCC(=O)C=C1CC[C@@H]1[C@@H]2CC[C@@]2(C)[C@H]1CC[C@]2(C)O`, for which the call was inactive.
Still for that read-out and setting: the value for `c1ccc(-c2ccccc2)cc1` was “inactive”; that for `CCOC(=O)C(O)(c1ccc(Cl)cc1)c1ccc(Cl)cc1` was “inactive”.
Still for that read-out and setting: the entry for `CN(C)CCO` is “inactive”.
On the same count and under the same terms, the value for `CCCN(CCC)N=O` was “inactive”; that for `Cc1cc(O)ccc1Cl` was “inactive”; that for `Cc1cccc(C)c1N` was “inactive”.
With `ClC1=C(Cl)[C@]2(Cl)[C@@H]3[C@@H](Cl)[C@H]4O[C@H]4[C@@H]3C1(Cl)C2(Cl)Cl`, the compound was classed as inactive.
On to `CO/C=C(/C(=O)OC)c1ccccc1COc1cccc(C(F)(F)F)n1`, for which the AC50 is 13.2 µM (active).
For `CC(C)(O)C(=O)Nc1ccc([N+](=O)[O-])c(C(F)(F)F)c1`, the outcome was inactive.
For the compound `CC(C)(c1ccccc1)c1ccc(O)cc1`, the compound was called inactive.
Same read-out and setting: the value for `O=NN(c1ccccc1)c1ccccc1` was “inactive”.
`Cc1ccccc1[N+](=O)[O-]`: the compound was called inactive.
For the compound `Clc1ccc(Cl)cc1`, the call was inactive.
The same measure, in the same setting: the value for `CCOP(=S)(OCC)SCSC(C)(C)C` was “inactive”.
As for `ClC1=C(Cl)[C@]2(Cl)[C@@H]3[C@H]4C[C@H]([C@@H]5O[C@H]45)[C@@H]3[C@@]1(Cl)C2(Cl)Cl`, the AC50 was 81.5 µM (active).
Consider `CCOCCOC(C)=O`, for which the call was inactive.
Still for that read-out and setting: the value for `O=C(NC(=O)c1c(F)cccc1F)Nc1cc(Cl)c(OC(F)(F)C(F)F)c(Cl)c1` was “inactive”; that for `Cc1cc2c3c(c1)C(c1ccccc1)=N[C@@H](NC(=O)c1ccncc1)C(=O)N3CC2` was “inactive”; that for `Cc1ccccc1O` was “inactive”.
The same measure, in the same setting: the value for `Oc1ccc(Cl)cc1Cl` was “inactive”; that for `ClC1=C(Cl)[C@]2(Cl)[C@@H]3[C@@H]4C[C@@H]([C@H]5O[C@@H]45)[C@@H]3[C@@]1(Cl)C2(Cl)Cl` was “inactive”; that for `Cc1cccc([N+](=O)[O-])c1` was “inactive”.
Turning to `O=C(O)C(F)(F)C(F)(F)C(F)(F)C(F)(F)C(F)(F)F`, the compound was called inactive.
Still for that read-out and setting: the entry for `Nn1cnnc1` is “inactive”.
For the compound `CC1=C2C[C@H]3[C@@H](CC=C4C[C@@H](O)CC[C@@]43C)[C@@H]2CC[C@]12O[C@@H]1C[C@H](C)CN[C@H]1[C@H]2C`, the AC50 is 22.5 µM (active).
